# Reference: PubChem BioAssay (NCI)
# This is part of a sample that, as a whole, favours compounds with a hit. Of some 83,000 tested, about 20% had one in any assay.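 Results are percent growth after 48 hours of single-concentration exposure. 100 means growth as in untreated cells, lower positive values show inhibition; negative values down to -100 show cell death.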 Activity calls are given as the source filed them. The calls were made as follows: active = growth percent below 10; inactive = the rest.
# Tested on: OVCAR-3 ovarian
# Experiment: NCI-60 one-dose screen, 48 h (100 = growth as untreated, 0 = no growth, -100 = all killed)
# Conditions: 10 µM unless noted
row,Compound,growth
1,CN1C(=O)/C(=C\c2nc([P+](c3ccccc3)(c3ccccc3)c3ccccc3)c(N3CCOCC3)o2)SC1=S,100% (inactive)
2,COc1ccc2c(c1)c(-c1nc(-c3c[nH]c4ccncc34)cs1)cn2C,-90.5% (active)
3,COc1ccc(C(=O)c2cc3c(N)c(C(=O)Nc4ccc(C)cc4)sc3nc2C)cc1,-5.4% (active)
4,COc1cc2nc3cc([N+](=O)[O-])ccc3c(NCCNCC(C)O)c2cc1OC (stereo not given),-35.9% (active)
5,Cc1sc2nc(NCCc3c[nH]c4ccc(Cl)cc34)[nH]c(=O)c2c1C,64.7% (inactive)
6,CC/C(=C(/c1ccc(Cl)cc1)c1ccc(OCCN(C)C)cc1)c1ccc(Cl)cc1,65% (inactive)
7,CNC(=O)c1[nH]cc(-c2ccc(OC)cc2)c1-c1cc(OC)c2c(c1OC)OCO2,100% (inactive)
8,C=CCc1c(O)c(C(=O)/C=C/c2ccccc2)c(OC)c2ccoc12,13.7% (inactive)
9,COc1ccc(-c2cc(-c3ccc(Cl)cc3)c(C#N)c(=O)n2Cc2ccc(C(=O)Nc3ccccc3N)cc2)cc1,42.6% (inactive)
10,COc1ccc(/C=C/C(=O)c2cccc(OCCCCOc3cccc(C(=O)/C=C/c4ccc(OC)c(OC)c4)c3)c2)cc1OC,80.9% (inactive)
11,CCOC(=O)c1ccc(NC(=O)c2nc(-c3cc(OC)c(OC)c(OC)c3)n(-c3ccc(Cl)cc3)n2)cc1,99.7% (inactive)
12,Cc1ccc(CNc2ccc3nc(CCC4CCCCC4)[nH]c3c2)cc1,28.6% (inactive)
13,CC(=O)c1c(C)nc(SCC(=O)Nc2cccc(O)c2)n1-c1ccc(Cl)cc1,103% (inactive)
14,Cc1ccc2c(c1)=C/C(=C\c1cc(-c3ccccc3)oc1O)C(=O)N=2,96.5% (inactive)
15,O=C(CSc1nnc(-c2cnccn2)n1-c1ccccc1)c1ccc(Cl)cc1,98.3% (inactive)
16,CCC(=C(c1ccc(OCCN2CCCCC2)cc1)c1ccc(OCCN2CCCCC2)cc1)c1ccc(Cl)cc1,-83.9% (active)
17,O=C(Nc1ccc(Oc2cccc(Cl)c2)c(Cl)c1)c1cnccn1,-7.23% (active)
18,CCCNc1nc2ccccc2c2c1S(=O)(=O)c1ccc(Cl)cc1C2=O,-17% (active)

row,Compound,growth
1,C=CCOC(=O)Nc1cccn([C@H](Cc2ccccc2)C(=O)NCCC(C)C)c1=O,119% (inactive)
2,N#Cc1c(-c2ccc(Cl)cc2)nc(NN2C(=O)c3ccccc3C2=O)nc1N1CCOCC1,113% (inactive)
3,N#Cc1nc(-c2ccc(F)cc2)oc1S(=O)(=O)N1CCCCC1,-54.5% (active)
4,COc1ccc2cc1Oc1ccc(cc1)C[C@H]1c3c(cc4c(c3Oc3cc5c(cc3OC)CCN(C)[C@@H]5C2)OCO4)CCN1C,49.5% (inactive)
5,C=C1C(=O)O[C@H]2[C@H]1CC/C(COC(=O)/C=C\C(=O)NCc1ccc(Cn3c(=O)sn(CCI)c3=O)cc1)=C\CC[C@@]1(C)O[C@@H]21,10.4% (inactive)
6,CCOC(=O)c1c(NC(=O)c2ccc(Cl)cc2)sc2c(CN(C)C)c(O)ccc12,105% (inactive)
7,CSc1nc(N)c(NS(=O)(=O)c2ccc(C(C)=O)cc2)c(=O)[nH]1,105% (inactive)
8,COc1cc2c(c(OC)c1OC)CCC(c1cccc(C(=O)Nc3cccc(Cl)c3)c1)O2 (stereo not given),85.3% (inactive)
9,Cc1nc2sc(C(=O)Nc3cccc4ccccc34)c(N)c2cc1C(O)c1ccccc1 (stereo not given),-5.29% (active)
10,COc1ccc(C(=O)N2c3ccccc3Sc3ccccc32)c(OC)c1,-28% (active)
11,Cc1nc2sc(C(=O)Nc3ccc(Br)cc3)c(N)c2cc1C(O)c1ccccc1 (stereo not given),73.9% (inactive)
12,CNc1nnc2n(-c3ccccc3)c(=O)c3cnn(-c4ccccc4)c3n12,104% (inactive)
13,[O-]/[N+](=C\c1ccc(-n2cc(Cc3ccccc3Cc3cn(-c4ccc(/C=[N+](/[O-])c5ccccc5)cc4)nn3)nn2)cc1)c1ccccc1,102% (inactive)
14,COc1ccc(/C=N\Nc2nc(SCCC(C)C)nc(-c3ccc(OC)cc3)c2C#N)cc1,12.8% (inactive)
15,COC1/C=C/OC2(C)Oc3c(C)c(O)c4c(O)c(c(/C=N/Nc5ccc([N+](=O)[O-])cc5[N+](=O)[O-])c(O)c4c3C2=O)NC(=O)C(C)=C/C=C/C(C)C(O)C(C)C(O)C(C)C(OC(C)=O)C1C (stereo not given),-42.1% (active)
16,COc1cc(OC)c(NC(=O)c2cc3ccccc3cc2O)cc1Cl,2.27% (active)
17,CC(C)(C)[Si](C)(C)OC1[C@@H](CNC(=O)NC(=O)NC(N)=O)O[C@@H](n2cnc3c(NC(=O)Nc4ccccc4)ncnc32)[C@H]1O[Si](C)(C)C(C)(C)C (stereo not given in full),68.4% (inactive)
